Inconclusive results are not listed. The source holds several records for some structures; these can differ, active in one and inactive in another. The source made the active and inactive calls. How the source made its calls, unless noted: active means hit-call score of the fitted dose curve at least 0.9, where 1 is the maximum; inconclusive means response in the unintended direction; inactive means score below 0.9.
Tests used:
[1] = test system: Sodium/Iodide Symporter (NIS), SLC5A5 (gene 6528); assay: CPHEA_Stoker_NIS_Inhibition_RAIU: CPHEA's Radioactive Iodide Uptake (RAIU) Assay for Sodium/Iodide Symporter (NIS) Inhibition, Stoker and Laws Labs (AID 2283841)
Summary of the method: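 HEK293T cells stably expressing human NIS (hNIS-HEK293T-EPA) were exposed to test chemicals at 0.001–100uM (0.5% final DMSO) with 125I at a final 329pM in HBSS/10mM HEPES pH 7.4. After 2 hours at room temperature and ice-cold washes, intracellular 125I was counted as CPM and normalized to DMSO wells.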

[2] = CPHEA_Stoker_NIS_Cytotoxicity: Cytotoxicity Assessment for CPHEA's Radioactive Iodide Uptake (RAIU) Assay for Sodium/Iodide Symporter (NIS) Inhibition, Stoker and Laws Labs (AID 2283897);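 on AC50: active means loss of ATP signal versus DMSO meaning cytotoxicity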
Summary of the method: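 hNIS-HEK293T-EPA human kidney cells were exposed for 2 hours at room temperature to test chemicals (0.001–100uM, 0.5% final DMSO) in HEPES-buffered HBSS, pH 7.4. Viability was read as ATP content by luciferase bioluminescence, loss of signal versus DMSO.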

[3] = molecular target: Peroxisome proliferator-activated receptor gamma (Homo sapiens) (UniProt P37231); assay: ATG_hPPARg_XSP2: Attagene TRANS-FACTORIAL Multi-Species (XSP2) HepG2 Assay for human Peroxisome Proliferator-activated Receptor gamma (PPARg) (AID 2283829);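 further: actives raise reporter mRNA above DMSO so AC50 reflects PPARg activation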
Chain of Peroxisome proliferator-activated receptor gamma (Homo sapiens) (P37231 whole entry, looked up, the tested form may be a part): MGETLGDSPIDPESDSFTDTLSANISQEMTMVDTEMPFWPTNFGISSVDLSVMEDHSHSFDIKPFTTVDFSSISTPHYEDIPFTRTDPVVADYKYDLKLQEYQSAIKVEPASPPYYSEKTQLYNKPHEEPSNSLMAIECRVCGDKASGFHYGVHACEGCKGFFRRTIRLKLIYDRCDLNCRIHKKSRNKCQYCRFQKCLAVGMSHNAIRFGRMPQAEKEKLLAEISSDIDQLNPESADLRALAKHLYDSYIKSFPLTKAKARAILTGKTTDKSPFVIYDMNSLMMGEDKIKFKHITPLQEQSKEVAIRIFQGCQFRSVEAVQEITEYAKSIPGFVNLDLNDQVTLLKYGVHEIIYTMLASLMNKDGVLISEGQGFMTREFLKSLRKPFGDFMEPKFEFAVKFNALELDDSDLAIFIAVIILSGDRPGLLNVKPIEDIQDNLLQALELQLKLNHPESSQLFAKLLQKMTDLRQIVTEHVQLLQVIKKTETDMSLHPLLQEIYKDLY
Summary of the method: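 Human HepG2 cells carried transiently transfected Gal4 reporter units and were treated with chemical for 24 h alongside androgen-receptor stimulants (3 nM 6-alpha-fluorotestosterone, 1.5 nM norgestrel). Reporter transcripts were detected by RT-PCR with capillary electrophoresis, analysed in the positive direction against DMSO.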

[4] = molecular target: mouse Peroxisome Proliferator-activated Receptor gamma (PPARg), Pparg (gene 19016) (UniProt P37238); assay: ATG_mPPARg_XSP2: Attagene TRANS-FACTORIAL Multi-Species (XSP2) HepG2 Assay for mouse Peroxisome Proliferator-activated Receptor gamma (PPARg) (AID 2283830);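 further: hits are gains in reporter mRNA above DMSO so AC50 marks activation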
Chain of mouse Peroxisome Proliferator-activated Receptor gamma (PPARg), Pparg (gene 19016) (P37238 whole entry, looked up, the tested form may be a part): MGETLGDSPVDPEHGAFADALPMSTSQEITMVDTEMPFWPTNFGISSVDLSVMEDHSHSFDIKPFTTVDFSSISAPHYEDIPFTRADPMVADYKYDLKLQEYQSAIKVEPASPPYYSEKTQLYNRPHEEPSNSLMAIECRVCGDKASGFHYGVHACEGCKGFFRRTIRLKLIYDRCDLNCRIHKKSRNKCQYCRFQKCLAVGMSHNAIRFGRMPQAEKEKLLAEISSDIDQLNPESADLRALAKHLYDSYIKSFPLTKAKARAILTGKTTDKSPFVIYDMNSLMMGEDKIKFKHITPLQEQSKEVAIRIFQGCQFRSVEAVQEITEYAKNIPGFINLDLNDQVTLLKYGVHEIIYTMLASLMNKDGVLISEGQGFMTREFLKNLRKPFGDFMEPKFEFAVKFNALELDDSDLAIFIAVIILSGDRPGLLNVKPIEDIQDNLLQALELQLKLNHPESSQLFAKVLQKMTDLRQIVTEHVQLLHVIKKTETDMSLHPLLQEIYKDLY
Summary of the method: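 Multiplexed TRANS reporter readout: after 24 h chemical exposure of transfected HepG2 cells (with 3 nM 6-alpha-fluorotestosterone, 1.5 nM norgestrel present), RNA reverse-transcribed, amplified, 6-FAM-labelled and resolved by capillary electrophoresis; mouse PPARg-Gal4 induction scored against DMSO.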

[5] = molecular target: Nuclear receptor subfamily 1 group I member 2 (Mus musculus) (UniProt O54915); assay: ATG_mPXR_XSP2: Attagene TRANS-FACTORIAL Multi-Species (XSP1) HepG2 Assay for mouse Pregnane X Receptor (PXR) (AID 2283831)
Chain of Nuclear receptor subfamily 1 group I member 2 (Mus musculus) (O54915 whole entry, looked up): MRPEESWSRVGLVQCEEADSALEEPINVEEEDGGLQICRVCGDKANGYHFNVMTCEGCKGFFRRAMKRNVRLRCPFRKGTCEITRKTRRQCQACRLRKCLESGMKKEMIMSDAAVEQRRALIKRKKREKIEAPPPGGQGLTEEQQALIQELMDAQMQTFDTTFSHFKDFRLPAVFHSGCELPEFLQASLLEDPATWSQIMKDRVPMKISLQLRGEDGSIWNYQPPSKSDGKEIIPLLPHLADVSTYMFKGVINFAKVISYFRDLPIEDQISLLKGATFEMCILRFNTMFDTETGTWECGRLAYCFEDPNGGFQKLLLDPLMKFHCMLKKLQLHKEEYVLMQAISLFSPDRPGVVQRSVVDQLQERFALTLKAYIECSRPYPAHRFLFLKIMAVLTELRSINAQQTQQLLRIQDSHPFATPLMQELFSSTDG
Summary of the method: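 Fluorescence signals from capillary electrophoresis of RT-PCR-amplified reporter mRNA give the readout, gain-of-signal versus DMSO. Transfected HepG2 cells, 24 h dosing, medium contained 3 nM 6-alpha-fluorotestosterone and 1.5 nM norgestrel.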

[6] = molecular target: zebrafish Thyroid Hormone Receptor alpha (TRa), thraa (gene 30670) (UniProt Q98867); assay: ATG_zfTRa_XSP2: Attagene TRANS-FACTORIAL Multi-Species (XSP1) HepG2 Assay for zebrafish Thyroid Hormone Receptor alpha (TRa) (AID 2283832);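 further: actives raise zebrafish TRa-Gal4 reporter transcript above DMSO baseline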
Chain of zebrafish Thyroid Hormone Receptor alpha (TRa), thraa (gene 30670) (Q98867 whole entry, looked up, the tested form may be a part): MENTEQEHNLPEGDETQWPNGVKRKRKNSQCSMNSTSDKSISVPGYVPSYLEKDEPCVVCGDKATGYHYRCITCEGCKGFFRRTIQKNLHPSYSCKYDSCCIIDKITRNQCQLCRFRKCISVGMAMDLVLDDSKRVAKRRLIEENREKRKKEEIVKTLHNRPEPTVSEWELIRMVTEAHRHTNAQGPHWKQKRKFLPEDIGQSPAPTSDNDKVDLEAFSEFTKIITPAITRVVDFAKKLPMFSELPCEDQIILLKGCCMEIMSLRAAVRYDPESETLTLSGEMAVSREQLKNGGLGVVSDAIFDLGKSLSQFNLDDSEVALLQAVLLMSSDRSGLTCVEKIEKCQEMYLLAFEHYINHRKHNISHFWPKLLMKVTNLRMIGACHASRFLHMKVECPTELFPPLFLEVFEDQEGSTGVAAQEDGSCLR
Summary of the method: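 Chimeric zebrafish TRa-Gal4 activity read in transfected human HepG2 as GAL4-UAS reporter transcripts, 24 h post-dose, via RT-PCR with labeled primer extension and capillary electrophoresis. Medium also carries 3 nM 6-alpha-fluorotestosterone and 1.5 nM norgestrel; DMSO baseline.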

[7] = test system: zebrafish Peroxisome Proliferator-activated Receptor gamma (PPARg), gene 557037; assay: ATG_zfPPARg_XSP2: Attagene TRANS-FACTORIAL Multi-Species (XSP2) HepG2 Assay for zebrafish Peroxisome Proliferator-activated Receptor gamma (PPARg) (AID 2283833);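 further: actives increase reporter signal over DMSO so AC50 reflects activation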
Summary of the method: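 HepG2, transient MRTU transfection, 24 h compound; zfPPARg-GAL4 reporter mRNA by RT-PCR + capillary electrophoresis; gain-of-signal vs DMSO.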

[8] = test system: turtle Thyroid Hormone Receptor, alpha (TRa), gene 101949057; assay: ATG_trTRa_XSP2: Attagene TRANS-FACTORIAL Multi-Species (XSP1) HepG2 Assay for turtle Thyroid Hormone Receptor, alpha (TRa) (AID 2283834);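 further: hits raise reporter mRNA over the DMSO baseline so AC50 marks activators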
Summary of the method: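 Multiplexed TRANS reporter assay; HepG2 carrying NR-Gal4 constructs treated 24 h. mRNA of the GAL4-UAS reporter quantified via labelled RT-PCR fragments on a genetic analyzer, vs DMSO negative control.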

[9] = ATG_M_61_XSP2: Attagene TRANS-FACTORIAL Multi-Species (XSP2) HepG2 Assay for M61 Transcription Factor (Internal Marker) (AID 2283835; active means hit-call score of the fitted dose curve at least 0.9, where 1 is the maximum; inactive means score below 0.9;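 further: reporter mRNA of an internal background marker read by RT-PCR and capillary electrophoresis; active means a rise in signal above the DMSO baseline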)
Summary of the method: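 Transient MRTU transfection of human HepG2; 24 h chemical dosing with 3 nM 6-alpha-fluorotestosterone + 1.5 nM norgestrel added for AR stimulation. RNA isolated, RT, PCR, FAM-labelled, HpaI cut, CE read. Positive direction vs DMSO.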

[10] = molecular target: human Thyroid hormone Receptor alpha (TRa), THRA (gene 7067) (UniProt P10827); assay: ATG_hTRa_XSP2: Attagene TRANS-FACTORIAL Multi-Species (XSP2) HepG2 Assay for human Thyroid hormone Receptor alpha (TRa) (AID 2283838)
Chain of human Thyroid hormone Receptor alpha (TRa), THRA (gene 7067) (P10827 whole entry, looked up, the tested form may be a part): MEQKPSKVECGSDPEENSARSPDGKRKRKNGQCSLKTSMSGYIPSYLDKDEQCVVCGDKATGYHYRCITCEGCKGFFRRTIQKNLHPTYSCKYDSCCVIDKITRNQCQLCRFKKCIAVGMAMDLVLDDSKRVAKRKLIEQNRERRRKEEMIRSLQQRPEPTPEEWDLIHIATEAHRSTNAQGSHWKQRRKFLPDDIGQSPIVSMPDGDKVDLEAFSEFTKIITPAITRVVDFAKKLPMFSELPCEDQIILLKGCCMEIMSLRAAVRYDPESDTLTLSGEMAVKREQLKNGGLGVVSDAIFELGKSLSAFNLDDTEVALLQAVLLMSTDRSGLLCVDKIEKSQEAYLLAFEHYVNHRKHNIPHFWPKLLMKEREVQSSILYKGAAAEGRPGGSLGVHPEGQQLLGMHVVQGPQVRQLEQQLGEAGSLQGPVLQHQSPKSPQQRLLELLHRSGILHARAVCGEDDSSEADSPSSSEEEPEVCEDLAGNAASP
Summary of the method: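 Reporter transcripts were read by RT-PCR with fluorescent primer extension, HpaI digestion and capillary electrophoresis. These came from HepG2 cells carrying multiplexed TRa-Gal4 TRANS constructs, harvested 24 hours after dosing. The medium also held 6-alpha-fluorotestosterone (3 nM) and norgestrel (1.5 nM), and increases were fitted against DMSO.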

[11] = molecular target: frog Thyroid hormone Receptor alpha (TRa), thra-a (gene 397942) (UniProt P15204); assay: ATG_frTRa_XSP2: Attagene TRANS-FACTORIAL Multi-Species (XSP2) HepG2 Assay for frog Thyroid hormone Receptor alpha (TRa) (AID 2283839)
Chain of frog Thyroid hormone Receptor alpha (TRa), thra-a (gene 397942) (P15204 whole entry, looked up, the tested form may be a part): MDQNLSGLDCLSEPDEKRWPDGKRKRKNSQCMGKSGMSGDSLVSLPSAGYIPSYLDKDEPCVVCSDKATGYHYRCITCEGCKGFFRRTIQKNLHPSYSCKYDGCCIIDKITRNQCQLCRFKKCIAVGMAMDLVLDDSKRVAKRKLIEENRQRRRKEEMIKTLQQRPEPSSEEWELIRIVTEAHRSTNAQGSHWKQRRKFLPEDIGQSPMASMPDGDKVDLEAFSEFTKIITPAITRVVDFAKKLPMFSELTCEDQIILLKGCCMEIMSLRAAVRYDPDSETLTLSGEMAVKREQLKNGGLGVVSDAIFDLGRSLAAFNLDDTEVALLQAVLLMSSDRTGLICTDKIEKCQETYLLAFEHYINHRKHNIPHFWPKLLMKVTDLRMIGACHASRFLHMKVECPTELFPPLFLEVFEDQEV
Summary of the method: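 Chimeric frog TRα-GAL4 activity in human liver cells measures reporter transcript induction 24 h post-dose. Detection uses RT-PCR, HpaI-digested labelled products and fluorescence capillary electrophoresis; DMSO serves as negative control.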

[12] = molecular target: zebrafish Thyroid Hormone Receptor beta (TRb), thrb (gene 30607) (UniProt Q9PVE4); assay: ATG_zfTRb_XSP2: Attagene TRANS-FACTORIAL Multi-Species (XSP1) HepG2 Assay for zebrafish Thyroid Hormone Receptor beta (TRb) (AID 2283836)
Chain of zebrafish Thyroid Hormone Receptor beta (TRb), thrb (gene 30607) (Q9PVE4 whole entry, looked up, the tested form may be a part): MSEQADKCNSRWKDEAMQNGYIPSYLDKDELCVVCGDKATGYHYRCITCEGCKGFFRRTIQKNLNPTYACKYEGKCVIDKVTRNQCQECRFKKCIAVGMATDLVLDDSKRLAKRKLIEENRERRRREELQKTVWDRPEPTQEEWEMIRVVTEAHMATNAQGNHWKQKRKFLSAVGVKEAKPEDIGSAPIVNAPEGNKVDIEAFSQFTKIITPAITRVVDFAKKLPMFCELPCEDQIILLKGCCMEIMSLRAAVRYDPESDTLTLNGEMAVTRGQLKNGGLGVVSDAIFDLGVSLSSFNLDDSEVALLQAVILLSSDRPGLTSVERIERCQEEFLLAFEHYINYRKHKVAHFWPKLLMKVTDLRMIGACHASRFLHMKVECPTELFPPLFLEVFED
Summary of the method: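 Reporter transcripts measured by RT-PCR, 6-FAM labelling, HpaI digestion and capillary electrophoresis after 24 h chemical exposure. Human HepG2 cells carry an exogenous zebrafish TRb-GAL4 chimera; medium included 3 nM 6-alpha-fluorotestosterone plus 1.5 nM norgestrel.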

CCN(CC)C(=O)SCc1ccc(Cl)cc1
AC50 [1]: 50 µM (active)
outcome [2]: inactive

COP(=S)(OC)Oc1ccc(SC)c(C)c1
AC50 [3]: 34.2 µM (active)
AC50 [4]: 35.8 µM (active)
AC50 [5]: 1.94 µM (active)
outcome [6]: inactive
outcome [7]: inactive
outcome [8]: inactive
outcome [9]: inactive
outcome [10]: inactive
outcome [11]: inactive
outcome [1]: inactive
outcome [2]: inactive

O=S(=O)(O)C(F)(F)C(F)(F)C(F)(F)C(F)(F)C(F)(F)C(F)(F)C(F)(F)C(F)(F)F
AC50 [3]: 119 µM (active)
AC50 [4]: 145 µM (active)
outcome [5]: inactive
outcome [7]: inactive
outcome [9]: inactive
outcome [1]: inactive
outcome [2]: inactive

C[C@H]1[C@H](c2ccc(Cl)cc2)SC(=O)N1C(=O)NC1CCCCC1
outcome [1]: inactive
outcome [2]: inactive

CCCN(CCOc1c(Cl)cc(Cl)cc1Cl)C(=O)n1ccnc1
AC50 [3]: 16.6 µM (active)
AC50 [4]: 20.4 µM (active)
AC50 [5]: 0.108 µM (active)
outcome [6]: inactive
outcome [7]: inactive
outcome [9]: inactive
outcome [12]: inactive
outcome [10]: inactive
outcome [11]: inactive
AC50 [1]: 76.5 µM (active)
AC50 [2]: 50 µM (active)

O=C1c2ccccc2C(=O)N1SC(Cl)(Cl)Cl
AC50 [1]: 11.6 µM (active)
outcome [2]: inactive

CC[C@H](C)[C@H]1O[C@]2(C=C[C@@H]1C)C[C@@H]1C[C@@H](C/C=C(\C)[C@@H](O[C@H]3C[C@H](OC)[C@@H](O[C@H]4C[C@H](OC)[C@@H](O)[C@H](C)O4)[C@H](C)O3)[C@@H](C)/C=C/C=C3\CO[C@@H]4[C@H](O)C(C)=C[C@@H](C(=O)O1)[C@]34O)O2 (tested in a mixture with another compound)
outcome [1]: inactive
outcome [2]: inactive

Reference: PubChem BioAssay (EPA / NIEHS)
